According to PubChem BioAssay (NCI):
This is part of a sample that, as a whole, favours compounds with a hit. Of some 83,000 tested, about 20% had one in any assay.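 Growth was measured after 48 h exposure to one concentration of compound in 96-well plates. Values under 10 count as active.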 Unmarked numbers belong to inactive results. The source made the active and inactive calls.

System: SW-620 colon
Assay: NCI-60 one-dose screen, 48 h (100 = growth as untreated, 0 = no growth, -100 = all killed)
Settings: 10 µM unless noted
Description: Growth inhibition of the SW-620 human tumor cell line is measured as a screen for anti-cancer activity. Cells are grown in 96 well plates and exposed to the test compound for 48 hours. Compounds are tested at a single concentration, which is 10^-5 M for most compounds. The reported endpoint is percent growth (GI% or GIPRCNT), where numbers from 0 - 100% represent growth inhibition, and numbers from -100% - 0 represent cell death. For example, a value of 40 represents 60% growth inhibition. A value of 0 means no net growth occurred over the course of the experiment. A value of -40 indicates 40% of cells at the beginning of the experiment died by the end of the experiment. A value of -100 means all cells are dead at the end of the experiment.
NCI-60 Human Tumor Cell Lines Screen was performed using the standard one-dose NCI protocol, which is described in more detail at https://dtp.cancer.gov/discovery_development/nci-60/default.htm.
Compounds with GIPRCNT values below 10 were considered active. Activity score was based on GIPRCNT using the following formula: […]
Score is 0 for GIPRCNT values of 100 or above, 50 for GIPRCNT values of 0, and 100 for GIPRCNT values of -100.

Row | SMILES | growth
1 | Cc1c2ncccc2nc2[nH]c3ccc(OCCN(C)C)cc3c12 | 17.3%
2 | CC1(C)CC[C@]23CC[C@]4(C)[C@H](CC[C@@H]5[C@@]6(C)C/C(=C/O)C(=O)C(C)(C)[C@@H]6CC[C@]54C)[C@H]2[C@H]1OC3 | 103%
3 | Cc1sc2nc(NCCN)[nH]c(=O)c2c1C | 95.5%
4 | O=C(O)c1cn(C2CC2)c2cc(N3CCN(C(=O)N/N=C/c4cccc5ccccc45)CC3)c(F)cc2c1=O | 109%
5 | COC1/C=C/OC2(C)Oc3c(C)c(O)c4c(O)c(c(/C=N/N(c5ccccc5)c5ccccc5)c(O)c4c3C2=O)NC(=O)C(C)=C/C=C/C(C)C(O)C(C)C(O)C(C)C(OC(C)=O)C1C (stereo not given) | 4.75% (active)
6 | COc1cc(-c2ccc[nH]2)[nH]c1/C=C1\N=C(C)C(CC(=O)OCC(C)(C)C)=C1C | -64.6% (active)
7 | C=CCN=c1sc(-c2ccc3ccccc3c2)cn1NC(=O)c1cc2ccc1CCc1ccc(cc1)CC2 | 72.9%
8 | COc1ccc(C2[C@@H](Cl)C(=O)N2c2cc(OC)c(OC)c(OC)c2)cc1Cl (stereo not given in full) | 21.9%
9 | CN(C)CCCn1c2c(c3cnccc3c1=O)C(=O)c1ccccc1-2 | -6.01% (active)
10 | Cn1c(=O)[nH]c(=O)c2nc3c(nc21)-c1ccccc1C3=O | 105%
11 | COc1cc(C=C2C(=O)NC(=S)NC2=O)cc(CN2CCCC2)c1O | 108%
12 | CN1CCN(c2ccc(NC3=CC(=O)c4ncncc4C3=O)cc2)CC1 | -64.1% (active)
13 | Cn1c(=O)c2[nH]c(SC/C(=N/O)c3ccc(Br)cc3)nc2n(C)c1=O | 92.7%
14 | O=C1/C(=C/c2ccccn2)SC(=S)N1N1CCOCC1 | 97.6%
15 | CS(=O)(=O)c1ccc(-c2nc3ccccc3n2CC(=O)N/N=C/c2ccccc2)cc1 | 103%
16 | Cc1cc(C(=O)CCCC(=O)c2cc(C)c(O)c(C)c2)cc(C)c1O | 98.9%
17 | CC/C(=C(\c1ccc(Cl)cc1)c1ccc(OCCN2CCCCC2)cc1)c1ccc(O)cc1 | -35.7% (active)
18 | CN(C)Cc1cc(C(C)(C)C)cc(Br)c1O | 87.7%
19 | CCN(CC)CCOc1ccc(/C(=C(\C)Cc2ccc(OC)cc2)c2ccc(OC(=O)NCc3ccccc3)cc2)cc1 | 57.6%
20 | c1cc(OCCN2CCCCCC2)ccc1CNc1ccc2nc(CCC3CCCCC3)[nH]c2c1 | 28.8%

Row | SMILES | growth
21 | O=C(/C=C/C12c3ccccc3C(c3ccccc31)C1C(=O)NC(=O)C12)c1ccc(I)cc1 (stereo not given) | 25%
22 | C/C(=N\Nc1ccccc1)c1ccc(NC2=CC(=O)c3ccccc3C2=O)cc1 | 48.4%
23 | CCCN(CCSSCCNc1nc(N(C)O)nc(N(C)O)n1)c1nc(N(C)O)nc(N(C)O)n1 | 75.1%
24 | FC(F)(F)c1[nH]ncc1-c1nc2ccc3[nH]ncc3c2c2c1CCCC2 | 7.83% (active)
25 | COC(=O)[C@]1(C)CCC[C@]2(C)[C@H]3C[C@@H]4[C@H]5[C@@H]6CC/C(=N\OCC/C(N)=N/O)[C@H]5[C@@]3(CC[C@H]21)CC4(C(C)C)O6 | 64.3%
26 | N#CSc1c[nH]c2ccc(/C=C/C(=O)/C=C(O)/C=C/c3ccc4[nH]cc(SC#N)c4c3)cc12 | 9.56% (active)
27 | CC1=C2CC/C(C)=C/CC[C@]3(C)O[C@H]3CC/C(C)=C/[C@H]2OC1 | 107%
28 | CCN1C(=O)N(c2ccccc2)C2NC(=S)N(/N=C/C=C/c3ccccc3OC)C21 (stereo not given) | 22.2%
29 | N#Cc1ccccc1-c1ccc(CN2C(=O)S/C(=C\c3ccc(Br)cc3)C2=O)cc1 | 103%
30 | Nc1cc(C(=O)O)cc(-n2c(O)c(C=C3N=c4ccccc4=N3)sc2=S)c1 | 96.8%
31 | CCNC(=O)N1CCc2c(Br)c3c(c(OC)c2C1Cc1ccc(OC)cc1)OCO3 (stereo not given) | 19%
32 | CCOc1ncc([N+](=O)[O-])c(OCC)n1 | 111%
33 | CCOC(=O)c1c(NC(=O)c2ccccc2)sc2c3c(ccc12)OCN(C)C3 | -42.3% (active)
34 | O=c1cc(CP(=O)(O)O)c2cc(O)c(-c3ccccc3)cc2o1 | 98.3%
35 | CC(O)CNC(Cc1ccccc1)c1ccc2c(c1)OCO2 (stereo not given) | 92.8%
36 | Nc1c(Cl)cc(/C=C2\C=Cc3ccccc32)cc1Cl | 111%
37 | CCn1cc(C(=O)N/N=C/c2cccc(F)c2)c(=O)c2cc(F)c(N3CCNC(C)C3)c(F)c21 (stereo not given) | -84.6% (active)
38 | Cc1oc(-c2ccc(Cl)cc2)nc1C1=NN(C(=O)c2ccncc2)C(c2ccccc2)C1 (stereo not given) | 95.2%
39 | COc1ccc(-c2cc(C(=O)N3N=C(c4ccc(N)cc4)CC3c3ccc(Cl)cc3)c3ccccc3n2)cc1 (stereo not given) | 29.2%
40 | O=S(=O)(Nc1ccc2ccccc2c1)c1ccc(-c2cnc(C3CC3)o2)cc1 | 24.3%
